# Measurements as given in PubChem BioAssay AID1851 (National Center for Advancing Translational Sciences (NCATS), 2009).
# Where “and” joins values, the source holds several entries; their conditions need not be identical. Identical values can stand only once. Among all 16,000 compounds or so, about 4,000 (25%) were called active. About 26% were inconclusive and are not listed. Calls come from the whole dose curve; as a rule, active = well fitted curve in the direction sought with a large enough effect; inconclusive = small, poorly fitted or top-dose-only effect, or effect the other way; inactive = no such curve, though single readings can be large or run the other way. These entries were drawn from the full list. Where a structure was tested more than once in an assay, its records may differ in their call. Peptide text beside a SMILES is read from it. * marks the point of attachment. Cbz = O=C(OCc1ccccc1)*
# Target: Cytochrome P450 2C9 (Homo sapiens) (UniProt P11712)
# Assay: Cytochrome panel assay with activity outcomes
# Conditions: recombinant CYP, pro-luciferin dealkylation, luminescence, p450-cyp2c9; series mostly up to 57.1 µM; activity, negative = inhibition: at the top concentration
# % is set by controls: 0 for no effect and ±100 for the full control effect.
# Sequence of Cytochrome P450 2C9 (Homo sapiens) (P11712 whole entry, looked up): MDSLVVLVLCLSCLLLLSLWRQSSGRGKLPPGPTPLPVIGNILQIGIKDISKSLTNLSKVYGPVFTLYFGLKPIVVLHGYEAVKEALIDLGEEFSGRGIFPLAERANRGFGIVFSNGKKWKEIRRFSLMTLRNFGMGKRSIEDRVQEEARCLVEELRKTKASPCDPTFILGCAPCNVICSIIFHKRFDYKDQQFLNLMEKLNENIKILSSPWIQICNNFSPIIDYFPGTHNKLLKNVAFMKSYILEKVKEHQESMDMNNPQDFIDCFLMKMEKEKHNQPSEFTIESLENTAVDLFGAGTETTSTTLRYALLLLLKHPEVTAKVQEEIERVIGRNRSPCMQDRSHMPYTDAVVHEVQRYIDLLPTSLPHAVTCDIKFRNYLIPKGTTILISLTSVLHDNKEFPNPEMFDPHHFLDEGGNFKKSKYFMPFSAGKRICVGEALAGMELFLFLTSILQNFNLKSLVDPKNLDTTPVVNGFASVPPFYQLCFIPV
SMILES,AC50,"activity, negative = inhibition"
N[C@H](C(=O)O)C1[C@H](C(=O)O)[C@H]1C(=O)O (some centres not stated),–,-16.8% (inactive)
CC(=O)c1cc(NC(=O)c2ccccc2)c(=O)oc1/C=C/N(C)C,–,-16.5% (inactive)
COC(=O)C(CC(C)C)NC(=O)C(N)Cc1ccccc1 (stereo not drawn) (H-Phe-Leu-OMe; configuration not given here),–,12.9% (inactive)
COC(=O)CCC(NC(=O)OCc1ccccc1)C(=O)NC(CC(C)C)C(=O)OC (configuration not stated) (Cbz-Glu(OMe)-Leu-OMe; configuration not given here),0.355 µM (active),–
CN(C)CCC[C@@]1(c2ccc(F)cc2)OCc2cc(C#N)ccc21,inactive and 3.16 µM (active),–
COc1cccc(Cn2c(=O)c(-c3ccccc3)nc3cnc(N4CCNCC4)nc32)c1,12.6 µM (active),–
CSc1nncc(/C(C)=N\Nc2ccccc2)n1,4.47 µM (active),–
COC(=O)N1CCC2(CC1)CN(C(=O)Nc1ccc(OC)cc1)C2,–,-26.8% (inactive)
CC(=O)Nc1c(C)nn(-c2ccc(C)c(C)c2)c1C,–,-8.65% (inactive)
Cn1c(=O)c2[nH]c(/N=N\N3CCN(CCO)CC3)nc2n(C)c1=O,–,4.93% [at 11.4 µM] (inactive)
Cc1ccc(-n2c(N)c(C(=O)NCc3ccco3)sc2=S)cc1,14.1 µM (active),–
Cc1ccc(-n2nnnc2C(=Cc2ccc(N(C)C)cc2)c2nnnn2-c2ccc(C)cc2)cc1,3.55 µM (active),–
COc1ccc(C(=O)NC(CO)c2nnc(SCc3ccc(Cl)c(Cl)c3)n2C)cc1 (configuration not stated),14.1 µM (active),–
Cc1ccc(NC(=O)CCc2c(C)nc3ncnn3c2C)nc1,–,-5.57% (inactive)
S=C1NC2=C(C(c3ccc(Br)cc3)N1)N1CCC2CC1 (configuration not stated),22.4 µM (active),–
CC[C@@]1(O)C(=O)OCc2c1cc1n(c2=O)Cc2cc3c(CN(C)C)c(O)ccc3nc2-1,–,-1.39% [at 11.4 µM] (inactive)
Clc1ccc2c(c1)C1=C(C(c3ccncc3)O2)C(c2ccc(Br)cc2)n2ncnc2N1 (configuration not stated),1.41 µM (active),–
CC1CCN(c2ccccc2NC(=S)NC(=O)c2cccs2)CC1,5.01 µM (active),–
COC(=O)C(NC(=O)c1ccc(Cl)cc1)(Nc1nc(C)cs1)C(F)(F)F (configuration not stated),8.91 µM (active),–

SMILES,AC50,"activity, negative = inhibition"
c1csc(CNc2ccnc(-c3ccc4c(c3)OCO4)n2)c1,–,-22.4% [at 2.29 µM] (inactive)
Cn1cccc1C(=O)N1CCC2(CCCN(Cc3ccccc3)C2)CC1,–,-5.56% (inactive)
O=C(O)/C(Cc1ccc([N+](=O)[O-])cc1)=N/O,–,-14.2% [at 11.4 µM] (inactive)
O=C(O)c1ccc(OCc2ccccc2)c(Cl)c1,–,-17.5% [at 11.4 µM] (inactive)
C=CC(C)(C)c1[nH]c2ccccc2c1C1=C(O)C(=O)C(c2c[nH]c3c(CC=C(C)C)cccc23)=C(O)C1=O,7.94 µM (active),–
c1ccc(CNc2ccnc(-c3ccoc3)n2)cc1,–,-18.3% [at 2.29 µM] (inactive)
COc1ccccc1N1CCN(Cc2cc(=O)n3ccsc3n2)CC1,–,32.3% (inactive)
Cc1cc2ccccn2c1C(=O)c1ccc(Cl)cc1,11.2 µM (active),–
Cc1cc(Cl)ccc1Nc1sc(C(=O)c2cc3cc(Cl)ccc3o2)c(N)c1C#N,1.26 µM (active),–
CC(C)(C)c1ccc(O)c(CN(Cc2c(O)ccc3ccccc23)C2CCCCC2)c1,–,-19% [at 11.4 µM] (inactive)
CS(=O)(=O)N(CC(=O)Nc1cccc(F)c1)c1cccc([N+](=O)[O-])c1,3.55 µM (active),–
COc1cc(NC(=O)c2cc3nc(-c4ccccc4)cc(-c4ccccc4)n3n2)cc(OC)c1OC,2.24 µM (active),–
CCOc1ccc(-c2cc(CCCC(=O)NCCc3ccc(OC)c(OC)c3OC)no2)cc1,1 µM (active),–
CCc1cccc(C)c1NC(=O)CSc1nc2ccc(N3C(=O)c4ccccc4C3=O)cc2s1,3.55 µM (active),–
COCCn1c(=O)c(-c2cn(C)c3ccccc23)nc2cnc(Oc3ccc(OC)cc3)nc21,–,0.611% (inactive)
N#CCCn1c(=O)c(-c2cc(F)cc(F)c2)nc2cnc(N3CCOCC3)nc21,–,15.9% (inactive)
NS(=O)(=O)c1ccc(NCc2nc3ccccc3[nH]2)cc1,–,7.25% [at 11.4 µM] (inactive)
COc1ccc2[nH]cc(CCNc3ncncc3-c3ccccc3OC)c2c1,0.251 µM (active),–
Cc1cccc(C(=O)NNC(=O)C(=O)NC(C)(C)C)c1,–,-6.6% (inactive)

SMILES,AC50,"activity, negative = inhibition"
NC(=O)c1ccc[n+](CC(=O)OCCC23CC4CC(CC(C4)C2)C3)c1,–,3.71% (inactive)
C[C@@H](c1ccccc1)N1C(=O)[C@@H]2[C@H]3C(=CC[C@H]2C1=O)C(=O)[C@H]1O[C@H]1[C@H]3O,–,-6.91% [at 11.4 µM] (inactive)
COC(=O)Nc1ccc2[nH]cc(CCNC(C)=O)c2c1,–,-6.3% (inactive)
CCOc1cc(CNCCc2ccc(S(N)(=O)=O)cc2)cc(Cl)c1OCc1ccccc1,12.6 µM (active),–
CC1=NN(c2ccc(S(=O)(=O)O)cc2)C(=O)/C1=C\c1ccc(Cl)cc1,–,-2.05% [at 11.4 µM] (inactive)
CS[C@@H](CC(=O)O)C(=O)O,–,-8.91% [at 11.4 µM] (inactive)
Cc1cccc(Nc2cc(Cl)nc(SCC(=O)O)n2)c1C,–,-23.8% (inactive)
COc1ccccc1CN1CCC2(CCNCC2)CC1,–,-8.3% (inactive)
Cn1c(=O)n2n(c1=O)[C@H]1[C@H](O)[C@H]3O[C@@H]3/C(=N/OC[C@@H](O)COCc3ccco3)[C@@H]1CC2,–,-4.5% [at 11.4 µM] (inactive)
Clc1ccccc1C(Nc1cnccn1)Nc1cnccn1,–,1.92% [at 11.4 µM] (inactive)
C[N+](C)(C)c1nc(N)nc2c1ncn2[C@H]1O[C@@H](CO)[C@@H](O)[C@H]1O,–,12.2% [at 11.4 µM] (inactive)
CN(C)Cc1ccccc1-c1nc(N(C)Cc2ccco2)c2ccccc2n1,–,11.9% [at 2.29 µM] (inactive)
COc1ccc(-n2c(=O)c(C)nc3cnc(N4CCOCC4)nc32)cc1,–,-29.2% (inactive)
COC(=O)[C@@]1(Cc2ccc(F)cc2)[C@H]2c3cc(C(=O)N(C)C)n(Cc4ccc(C(F)(F)F)nc4)c3C[C@H]2CN1C(=O)c1ccccc1,25.1 µM (active),–
CC(=O)/C=C/c1ccc2ccccc2n1,–,-7.35% (inactive)
COCCn1c(=O)c(-c2ccccc2)nc2cnc(Oc3cccc(Cl)c3)nc21,0.501 µM (active),–
C=CCn1c(NCc2ccccc2)nc2ccccc21,–,21.7% (inactive)
N[C@@H](Cc1[nH]nc2ccccc12)C(=O)O,–,7.77% [at 11.4 µM] (inactive)
Cc1cc(C)cc(-n2nnnc2-c2cn(C)nc2C(F)(F)F)c1,–,-29.6% (inactive)
